# Experimental data as given in PubChem BioAssay (EPA / NIEHS).
# Records with an inconclusive call do not appear. Activity calls are given as the source filed them. The calls were made as follows: active = hit-call score of the fitted dose curve at least 0.9, where 1 is the maximum; inconclusive = response in the unintended direction; inactive = score below 0.9.
# Experiments:
# [1] = target: human Elastase, ELANE (gene 1991) (UniProt P08246); test: NVS_ENZ_hElastase: NovaScreen (NVS) Enzymatic Assay for human Elastase (AID 2283153)
# Method in brief: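 Concentration-response to 50 uM max, run singly for chemicals passing a threshold (e.g., 30% inhibition) in a duplicate 25 uM single-point screen. Neutrophil-derived human elastase, absorbance read-out of enzyme activity at 1.5 h; DMSO baseline.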
# [2] = target: human Ephrin type-B Receptor 1 (EphB1), EPHB1 (gene 2047) (UniProt P54762); test: NVS_ENZ_hEphB1: NovaScreen (NVS) Enzymatic Assay for human Ephrin type-B Receptor 1 (EphB1) (AID 2283154)
# Method in brief: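 Recombinant EphB1 activity read by fluorescence after mobility-shift separation of product from substrate, 1 h post-dosing. Compounds screened in duplicate at 25 uM; inhibition scored as signal loss relative to DMSO.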
# [3] = target: human Ephrin type-A Receptor 2 (EphA2), EPHA2 (gene 1969) (UniProt P29317); test: NVS_ENZ_hEphA2: NovaScreen (NVS) Enzymatic Assay for human Ephrin type-A Receptor 2 (EphA2) (AID 2283155)
# Method in brief: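 Enzyme activity of recombinant EphA2 read by fluorescence after mobility-shift separation, 1 h after dosing. Chemicals first tested at 25 uM (duplicate); those passing threshold run as concentration series, top 50 uM, single replicate, relative to DMSO.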
# [4] = target: human Ephrin type-B Receptor 2 (EphB2), EPHB2 (gene 2048) (UniProt P29323); test: NVS_ENZ_hEphB2: NovaScreen (NVS) Enzymatic Assay for human Ephrin type-B Receptor 2 (EphB2) (AID 2283156)
# Method in brief: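 Compounds were first tested in duplicate at 25 uM, with hits rerun singly in concentration series up to 50 uM. Enzyme activity on fluorescent substrate was read at 1 h by mobility-shift separation, scored as signal loss relative to DMSO.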
# [5] = target: Histone deacetylase 3 (Homo sapiens) (UniProt O15379); test: NVS_ENZ_hHDAC3: NovaScreen (NVS) Enzymatic Assay for human Histone Deacetylase 3 (HDAC3) (AID 2283163)
# Method in brief: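 Cell-free enzyme format: loss of fluorescent product after mobility-shift separation, 1 h incubation, recombinant human HDAC3. Single 25 uM duplicate screen first, then concentration series to a 50 uM top for hits; DMSO as baseline.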
# [6] = target: human Janus Kinase 2 (Jak2), JAK2 (gene 3717) (UniProt O60674); test: NVS_ENZ_hJak2: NovaScreen (NVS) Enzymatic Assay for human Janus Kinase 2 (Jak2) (AID 2283169)
# Method in brief: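 Single-point duplicate screen at 25 uM, with hits run in concentration series to a 50 uM top dose. Substrate-product separation by mobility shift with fluorescence detection, 1 h post-dosing; DMSO baseline.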
# [7] = target: human c-Jun N-terminal Kinases (JNK2), MAPK9 (gene 5601) (UniProt P45984); test: NVS_ENZ_hJNK2: NovaScreen (NVS) Enzymatic Assay for human c-Jun N-terminal Kinases (JNK2) (AID 2283171)
# Method in brief: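 Chemicals first tested in duplicate at 25 uM, then in singleton concentration series up to 50 uM, against extracted JNK2 enzyme. Activity loss read by fluorescence with mobility-shift separation 1 h post-dose; DMSO baseline.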
# [8] = target: Protein deacetylase HDAC6 (Homo sapiens) (UniProt Q9UBN7); test: NVS_ENZ_hHDAC6: NovaScreen (NVS) Enzymatic Assay for human Histone Deacetylase 6 (HDAC6) (AID 2283164)
# Method in brief: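 Concentration-response runs up to 50 uM followed a duplicate 25 uM single-point screen. Deacetylase activity of recombinant human HDAC6 read by fluorescence after 1 h, with mobility-shift separation of substrate and product; DMSO as baseline.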
# [9] = target: Mitogen-activated protein kinase 3 (Homo sapiens) (UniProt P27361); test: NVS_ENZ_hMAPK3: NovaScreen (NVS) Enzymatic Assay for human Mitogen-Activated Protein Kinase 3 (MAPK 3) (AID 2283177)
# Method in brief: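 Chemicals were first tested in duplicate at 25 uM, with hits re-run as concentration series (max 50 uM). Recombinant enzyme activity, measured 1 h post-dose in a cell-free format, was read by fluorescence/mobility shift relative to DMSO.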
# [10] = target: human MAP Kinase-Activated Protein Kinase 2 (MAPKAPK2), MAPKAPK2 (gene 9261) (UniProt P49137); test: NVS_ENZ_hMAPKAPK2: NovaScreen (NVS) Enzymatic Assay for human MAP Kinase-Activated Protein Kinase 2 (MAPKAPK2) (AID 2283178)
# Method in brief: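 Chemicals screened in duplicate at 25 uM, then to 50 uM top concentration in concentration-response, against recombinant human MAPKAPK2; substrate conversion read 1 hr post-dosing by fluorescence after electrophoretic mobility-shift separation, loss-of-signal relative to DMSO.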
# [11] = target: human MET Proto-Oncogene, Receptor Tyrosine Kinase (MET), MET (gene 4233) (UniProt P08581); test: NVS_ENZ_hMet: NovaScreen (NVS) Enzymatic Assay for human MET Proto-Oncogene, Receptor Tyrosine Kinase (MET) (AID 2283180)
# Method in brief: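 Hits from a 25 uM duplicate screen were retested in concentration series up to 50 uM. Enzyme activity was measured by fluorescence after electrophoretic separation of product from substrate, 1 h after compound addition, relative to DMSO.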
# [12] = target: human IkappaB Kinase alpha (IKKa), CHUK (gene 1147) (UniProt O15111); test: NVS_ENZ_hIKKa: NovaScreen (NVS) Enzymatic Assay for human IkappaB Kinase alpha (IKKa) (AID 2283167)
# Method in brief: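 Compounds first run in duplicate at 25 uM, those meeting threshold (e.g. 30% inhibition) retested to maximum 50 uM. Enzyme activity of recombinant IKKa measured by fluorescence with electrophoretic mobility shift separation, 1 hour post-dosing, DMSO baseline.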
# [13] = target: Glycogen synthase kinase-3 beta (Homo sapiens) (UniProt P49841); test: NVS_ENZ_hGSK3b: NovaScreen (NVS) Enzymatic Assay for human Glycogen Synthase Kinase-3 beta (GSK3b) (AID 2283165)
# Method in brief: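 Recombinant enzyme with specific fluorescent substrate, 1 h, product separated by electrophoretic mobility shift. Primary duplicate screen at 25 uM; actives (e.g. 30% inhibition) followed in singleton concentration-response to 50 uM. Signal loss fitted versus DMSO.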
# [14] = target: human Fibroblast Growth Factor Receptor 1 (FGFR1), FGFR1 (gene 2260) (UniProt P11362); test: NVS_ENZ_hFGFR1: NovaScreen (NVS) Enzymatic Assay for human Fibroblast Growth Factor Receptor 1 (FGFR1) (AID 2283159)
# Method in brief: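 Cell-free recombinant kinase with fluorescent substrate, product separated by electrophoretic mobility shift; read 1 hour after dosing, loss of signal relative to DMSO. Initial screen in duplicate at 25 uM, actives followed in concentration series.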
# [15] = target: human Mitogen-Activated Protein Kinase 1 (MAPK 1), MAPK1 (gene 5594) (UniProt P28482); test: NVS_ENZ_hMAPK1: NovaScreen (NVS) Enzymatic Assay for human Mitogen-Activated Protein Kinase 1 (MAPK 1) (AID 2283175)
# Method in brief: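 Cell-free recombinant human MAPK1 enzymatic assay, fluorescence/electrophoretic mobility shift read at 1 h; loss of signal vs DMSO. Primary screen in duplicate at 25 uM; actives (e.g. ≥30% inhibition) run as concentration-response up to 50 uM.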
# Histone deacetylase 3 (Homo sapiens), sequence (O15379 whole entry, looked up): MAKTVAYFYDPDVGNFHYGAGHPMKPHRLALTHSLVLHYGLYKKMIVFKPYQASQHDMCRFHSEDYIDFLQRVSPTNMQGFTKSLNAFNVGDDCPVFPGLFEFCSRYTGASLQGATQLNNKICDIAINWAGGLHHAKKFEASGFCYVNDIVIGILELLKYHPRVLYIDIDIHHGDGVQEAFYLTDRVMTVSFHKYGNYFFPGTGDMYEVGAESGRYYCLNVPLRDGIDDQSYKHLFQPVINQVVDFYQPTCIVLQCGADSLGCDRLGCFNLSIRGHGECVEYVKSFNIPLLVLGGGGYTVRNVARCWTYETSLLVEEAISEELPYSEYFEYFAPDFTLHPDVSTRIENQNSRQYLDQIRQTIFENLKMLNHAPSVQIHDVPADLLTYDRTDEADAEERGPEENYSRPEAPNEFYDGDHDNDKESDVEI
# Mitogen-activated protein kinase 3 (Homo sapiens), sequence (P27361 whole entry, looked up): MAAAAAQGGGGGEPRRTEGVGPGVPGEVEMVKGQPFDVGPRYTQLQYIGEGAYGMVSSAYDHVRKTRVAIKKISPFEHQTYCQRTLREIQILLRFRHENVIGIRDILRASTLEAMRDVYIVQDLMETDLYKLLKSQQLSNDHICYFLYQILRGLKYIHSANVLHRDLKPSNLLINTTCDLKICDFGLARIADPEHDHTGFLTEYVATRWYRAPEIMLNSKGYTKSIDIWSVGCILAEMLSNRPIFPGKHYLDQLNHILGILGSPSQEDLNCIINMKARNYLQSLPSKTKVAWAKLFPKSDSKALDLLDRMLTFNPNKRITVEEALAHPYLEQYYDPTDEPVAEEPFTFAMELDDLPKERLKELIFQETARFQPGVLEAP
# human Elastase, ELANE (gene 1991), sequence (P08246 whole entry, looked up): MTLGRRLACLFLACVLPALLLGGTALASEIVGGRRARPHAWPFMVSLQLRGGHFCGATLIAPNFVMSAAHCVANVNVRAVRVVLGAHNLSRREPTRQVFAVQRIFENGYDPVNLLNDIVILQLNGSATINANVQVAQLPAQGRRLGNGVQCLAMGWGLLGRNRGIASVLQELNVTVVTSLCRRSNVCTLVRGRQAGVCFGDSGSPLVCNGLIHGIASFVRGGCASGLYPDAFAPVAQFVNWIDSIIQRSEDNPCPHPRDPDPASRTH
# human Janus Kinase 2 (Jak2), JAK2 (gene 3717), sequence (O60674 whole entry, looked up): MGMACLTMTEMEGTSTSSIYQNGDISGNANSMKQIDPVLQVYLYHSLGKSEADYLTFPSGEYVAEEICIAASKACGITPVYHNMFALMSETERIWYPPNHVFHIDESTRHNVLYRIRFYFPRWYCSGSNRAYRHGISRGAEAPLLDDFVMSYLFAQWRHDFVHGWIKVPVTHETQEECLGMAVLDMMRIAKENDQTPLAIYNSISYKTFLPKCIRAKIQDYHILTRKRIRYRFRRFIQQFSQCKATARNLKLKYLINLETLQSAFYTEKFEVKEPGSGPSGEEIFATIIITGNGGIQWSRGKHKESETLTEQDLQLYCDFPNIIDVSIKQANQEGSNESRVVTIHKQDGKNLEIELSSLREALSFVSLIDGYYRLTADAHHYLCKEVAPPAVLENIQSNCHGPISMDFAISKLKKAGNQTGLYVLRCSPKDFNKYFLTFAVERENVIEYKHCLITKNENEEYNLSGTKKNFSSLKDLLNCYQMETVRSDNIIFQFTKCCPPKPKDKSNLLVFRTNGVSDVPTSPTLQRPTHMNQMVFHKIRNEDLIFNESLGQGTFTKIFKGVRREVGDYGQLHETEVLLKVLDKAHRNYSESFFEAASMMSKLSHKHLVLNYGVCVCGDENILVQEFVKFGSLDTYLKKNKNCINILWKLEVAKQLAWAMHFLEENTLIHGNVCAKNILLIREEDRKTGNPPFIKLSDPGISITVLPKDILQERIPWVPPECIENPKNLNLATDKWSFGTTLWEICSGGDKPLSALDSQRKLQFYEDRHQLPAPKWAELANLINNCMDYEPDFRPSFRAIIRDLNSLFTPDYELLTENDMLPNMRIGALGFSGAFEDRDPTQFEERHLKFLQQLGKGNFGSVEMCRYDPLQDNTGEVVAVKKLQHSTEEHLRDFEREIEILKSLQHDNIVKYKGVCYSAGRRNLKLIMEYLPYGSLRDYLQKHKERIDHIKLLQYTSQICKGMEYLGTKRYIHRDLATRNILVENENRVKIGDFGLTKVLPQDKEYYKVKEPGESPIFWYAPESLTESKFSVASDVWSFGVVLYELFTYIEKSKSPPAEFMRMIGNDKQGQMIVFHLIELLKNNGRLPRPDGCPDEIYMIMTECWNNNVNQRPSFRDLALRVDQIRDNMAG
# human c-Jun N-terminal Kinases (JNK2), MAPK9 (gene 5601), sequence (P45984 whole entry, looked up): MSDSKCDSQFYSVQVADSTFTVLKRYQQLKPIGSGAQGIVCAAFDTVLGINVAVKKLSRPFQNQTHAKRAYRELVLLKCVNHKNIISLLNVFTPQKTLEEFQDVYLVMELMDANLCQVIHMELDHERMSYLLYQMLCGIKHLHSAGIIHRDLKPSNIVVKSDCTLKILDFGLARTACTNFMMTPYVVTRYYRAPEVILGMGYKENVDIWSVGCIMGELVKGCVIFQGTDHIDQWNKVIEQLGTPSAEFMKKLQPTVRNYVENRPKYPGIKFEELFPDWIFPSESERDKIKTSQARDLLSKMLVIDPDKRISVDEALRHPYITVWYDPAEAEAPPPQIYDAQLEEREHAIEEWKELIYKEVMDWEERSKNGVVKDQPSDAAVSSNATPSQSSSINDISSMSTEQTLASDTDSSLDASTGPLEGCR
# human MET Proto-Oncogene, Receptor Tyrosine Kinase (MET), MET (gene 4233), sequence (P08581 whole entry, looked up): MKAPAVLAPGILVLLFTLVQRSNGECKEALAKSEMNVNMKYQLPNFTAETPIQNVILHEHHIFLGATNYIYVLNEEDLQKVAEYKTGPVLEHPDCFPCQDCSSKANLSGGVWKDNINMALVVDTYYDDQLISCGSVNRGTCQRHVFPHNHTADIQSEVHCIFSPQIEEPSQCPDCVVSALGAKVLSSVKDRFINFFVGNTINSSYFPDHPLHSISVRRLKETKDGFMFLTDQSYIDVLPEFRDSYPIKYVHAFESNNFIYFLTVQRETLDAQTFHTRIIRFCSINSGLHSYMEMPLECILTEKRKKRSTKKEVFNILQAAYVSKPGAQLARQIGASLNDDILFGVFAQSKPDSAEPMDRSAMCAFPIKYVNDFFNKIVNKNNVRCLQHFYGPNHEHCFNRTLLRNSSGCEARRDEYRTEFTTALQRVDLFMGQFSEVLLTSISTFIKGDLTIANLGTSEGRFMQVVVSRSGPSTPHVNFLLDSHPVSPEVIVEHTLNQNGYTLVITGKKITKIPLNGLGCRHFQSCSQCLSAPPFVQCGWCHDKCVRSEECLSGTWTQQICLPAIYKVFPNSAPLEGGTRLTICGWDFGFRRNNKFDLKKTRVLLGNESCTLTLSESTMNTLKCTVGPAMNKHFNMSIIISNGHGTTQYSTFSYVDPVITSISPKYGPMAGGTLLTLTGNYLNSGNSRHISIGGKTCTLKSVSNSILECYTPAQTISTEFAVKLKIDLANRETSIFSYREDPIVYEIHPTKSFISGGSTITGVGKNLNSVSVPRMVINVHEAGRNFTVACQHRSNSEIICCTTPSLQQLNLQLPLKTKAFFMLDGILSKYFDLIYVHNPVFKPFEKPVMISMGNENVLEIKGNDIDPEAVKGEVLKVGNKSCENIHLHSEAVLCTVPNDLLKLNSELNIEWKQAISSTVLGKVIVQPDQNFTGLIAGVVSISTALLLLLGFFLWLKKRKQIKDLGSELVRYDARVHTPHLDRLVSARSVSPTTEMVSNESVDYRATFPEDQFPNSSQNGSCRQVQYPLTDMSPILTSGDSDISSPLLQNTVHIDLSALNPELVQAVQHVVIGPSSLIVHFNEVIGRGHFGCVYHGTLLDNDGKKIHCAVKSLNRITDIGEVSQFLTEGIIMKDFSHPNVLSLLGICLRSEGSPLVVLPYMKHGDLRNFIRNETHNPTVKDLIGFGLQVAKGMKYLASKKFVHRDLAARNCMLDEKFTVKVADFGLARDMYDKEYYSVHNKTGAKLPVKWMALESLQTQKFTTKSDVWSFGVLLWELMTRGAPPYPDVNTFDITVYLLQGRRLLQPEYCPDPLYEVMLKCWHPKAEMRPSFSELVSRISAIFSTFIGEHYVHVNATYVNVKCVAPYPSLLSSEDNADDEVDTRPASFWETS
# human Ephrin type-B Receptor 1 (EphB1), EPHB1 (gene 2047), sequence (P54762 whole entry, looked up): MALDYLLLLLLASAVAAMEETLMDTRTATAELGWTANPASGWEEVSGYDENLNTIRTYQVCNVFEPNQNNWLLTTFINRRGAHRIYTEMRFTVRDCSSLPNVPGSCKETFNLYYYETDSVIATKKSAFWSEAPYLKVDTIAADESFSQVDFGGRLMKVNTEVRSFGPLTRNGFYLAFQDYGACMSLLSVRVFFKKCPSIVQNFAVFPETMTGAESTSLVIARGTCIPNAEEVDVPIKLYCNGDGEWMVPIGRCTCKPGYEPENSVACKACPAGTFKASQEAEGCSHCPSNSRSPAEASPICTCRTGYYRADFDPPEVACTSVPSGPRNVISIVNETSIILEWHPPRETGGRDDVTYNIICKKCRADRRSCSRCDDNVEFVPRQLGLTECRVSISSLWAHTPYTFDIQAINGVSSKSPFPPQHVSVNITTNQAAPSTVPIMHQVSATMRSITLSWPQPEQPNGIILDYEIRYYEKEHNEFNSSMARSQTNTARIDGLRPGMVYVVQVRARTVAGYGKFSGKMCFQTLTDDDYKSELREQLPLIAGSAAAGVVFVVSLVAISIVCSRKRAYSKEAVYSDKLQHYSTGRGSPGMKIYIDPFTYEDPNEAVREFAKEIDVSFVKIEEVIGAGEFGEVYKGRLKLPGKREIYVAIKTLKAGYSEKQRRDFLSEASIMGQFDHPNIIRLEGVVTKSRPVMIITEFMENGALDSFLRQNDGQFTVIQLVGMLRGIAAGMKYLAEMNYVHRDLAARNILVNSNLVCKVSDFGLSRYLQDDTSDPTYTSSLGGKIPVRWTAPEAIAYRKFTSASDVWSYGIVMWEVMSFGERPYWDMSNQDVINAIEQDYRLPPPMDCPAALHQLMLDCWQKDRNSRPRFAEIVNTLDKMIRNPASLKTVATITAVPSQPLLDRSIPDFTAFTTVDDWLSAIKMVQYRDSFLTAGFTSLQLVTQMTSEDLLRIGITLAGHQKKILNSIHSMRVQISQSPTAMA
smiles,measurement,setting,value
NS(=O)(=O)C(F)(F)C(F)(F)C(F)(F)C(F)(F)C(F)(F)C(F)(F)C(F)(F)C(F)(F)F,outcome,[1],inactive
ClC1=C(Cl)[C@]2(Cl)[C@@H]3[C@@H]4C[C@@H]([C@H]5O[C@@H]45)[C@@H]3[C@@]1(Cl)C2(Cl)Cl,AC50,[1],37.5 µM (active)
CN(C)c1nc(=O)n(C2CCCCC2)c(=O)n1C,outcome,[2],inactive
Cc1ccccc1CO[C@@H]1C[C@@]2(C(C)C)CC[C@]1(C)O2,outcome,[2],inactive
O=C(NC(=O)c1c(F)cccc1F)Nc1cc(Cl)c(OC(F)(F)C(F)F)c(Cl)c1,outcome,[3],inactive
Oc1ccc(C(c2ccc(O)cc2)(C(F)(F)F)C(F)(F)F)cc1,outcome,[4],inactive
O=C(O)C(F)(F)C(F)(F)C(F)(F)C(F)(F)C(F)(F)F,outcome,[5],inactive
same,outcome,[6],inactive
same,outcome,[7],inactive
CC1=C2C[C@H]3[C@@H](CC=C4C[C@@H](O)CC[C@@]43C)[C@@H]2CC[C@]12O[C@@H]1C[C@H](C)CN[C@H]1[C@H]2C,outcome,[5],inactive
same,outcome,[8],inactive
same,outcome,[7],inactive
same,outcome,[9],inactive
same,outcome,[10],inactive
same,outcome,[11],inactive
O=C(O)C(F)(F)C(F)(F)C(F)(F)C(F)(F)C(F)(F)C(F)(F)C(F)(F)C(F)(F)F,outcome,[12],inactive
same,outcome,[11],inactive
Cc1cccc([N+](=O)[O-])c1,outcome,[9],inactive
Cc1cccc(C)c1N,outcome,[9],inactive
O=C(NC(=O)c1cc(F)c(F)cc1Cl)Nc1cc(F)ccc1N1CCC(C(=O)O)CC1,outcome,[13],inactive
Nn1cnnc1,outcome,[5],inactive
Clc1ccc(C(c2ccccc2Cl)C(Cl)(Cl)Cl)cc1 (stereo not given),outcome,[14],inactive
same,outcome,[6],inactive
CC#Cc1cc(C)nc(Nc2ccccc2)n1,outcome,[9],inactive
CCNc1nc(NC(C)C)nc(SC)n1,outcome,[15],inactive
